Source: PubChem BioAssay (National Center for Advancing Translational Sciences (NCATS))
In the library only some 5.9% were active in any assay of this set; here they are far more common.
RORgamma inh = blocks mouse ROR gamma transcriptional activity; 5.4% of 310,000 active; Drosophila S2 Gal4-RORgamma UAS-luciferase reporter, 20 h; P51450; Potency, µM (highest dose often 53.6 µM), for the others: at the top dose activity change, negative = inhibition, actives largely listed as inhibitors; AID 2551; further: on the % scale 0 is the no-effect control and ±100 the full control effect; nearly all actives have a fitted effect of over 60% in size
Target sequence (P51450 whole entry, looked up, the tested form may be a part): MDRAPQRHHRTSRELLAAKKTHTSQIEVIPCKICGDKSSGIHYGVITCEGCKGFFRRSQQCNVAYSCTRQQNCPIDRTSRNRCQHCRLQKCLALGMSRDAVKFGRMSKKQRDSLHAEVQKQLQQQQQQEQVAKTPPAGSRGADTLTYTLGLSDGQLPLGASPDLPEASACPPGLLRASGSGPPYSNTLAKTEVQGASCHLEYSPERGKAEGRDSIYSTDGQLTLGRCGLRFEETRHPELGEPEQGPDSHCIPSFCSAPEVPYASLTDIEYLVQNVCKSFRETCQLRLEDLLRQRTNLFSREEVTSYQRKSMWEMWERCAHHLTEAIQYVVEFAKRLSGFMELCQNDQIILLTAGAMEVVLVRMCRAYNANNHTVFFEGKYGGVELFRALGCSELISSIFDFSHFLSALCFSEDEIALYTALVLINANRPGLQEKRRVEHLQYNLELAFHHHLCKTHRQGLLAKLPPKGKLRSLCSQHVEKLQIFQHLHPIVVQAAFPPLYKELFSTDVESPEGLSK
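Drosophila S2 cells stably expressing Gal4-DBD/mouse RORγ fusion under metallothionein promoter plus UAS-luciferase; compound 1 h, then 700 uM CuSO4 induction for 20 h at ambient temperature; inhibition read as reduced luminescence.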
Gal4-VP16 FLuc = inhibits Gal4-VP16 luciferase reporter, ROR gamma counter-screen. 3.5% of 310,000 active. Potency, µM (doses to about 53.6 µM), inactives show top-dose activity, negative = inhibition, actives largely listed as inhibitors. Drosophila S2 Gal4-VP16 UAS-luciferase, luminescence, 20 h. AID 2546;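 further: Gal4-VP16 expression switched on by copper sulfate through the metallothionein promoter; on the % scale 0 is the no-effect control and ±100 the full control effect; nearly all actives have a fitted effect of over 50% in size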
GLP-1R inv ag = GLP-1 receptor (human) inverse agonism; HEK293 GLP-1R CRE-luciferase, luminescence, 24 h; GLP-1R form is constitutively active; Potency, µM (highest dose often 38.3 µM), for the others: at the highest dose activity change, negative = inhibition, hits mostly inhibitors; 1.6% of 410,000 active; further: on the % scale 0 is the no-effect control and ±100 the full control effect; nearly all actives have a fitted effect of over 55% in size
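Using stably transfected HEK293 (constitutively active GLP-1R, cAMP-luciferase reporter), compounds were incubated 24 hr and luciferase measured by luminescence.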
HEK293 tox = cytotoxicity counter-screen for GLP-1 receptor inverse agonists. HEK293 cAMP-luciferase reporter cells, luminescence, 24 h. Potency, µM (top dose mostly 38.3 µM), for inactives: top-dose activity change, negative = inhibition, hits mostly inhibitors. 0.13% of 410,000 active. AID 624418;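 further: loss of luciferase light is scored as toxicity; on the % scale 0 is the no-effect control and ±100 the full control effect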
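1536-well qHTS counterscreen of the MLSMR; 200 cells/uL, 12 h pre-incubation, 23 nL cpd, 24 h at 37 deg C 5% CO2, luciferase detection reagent, 12 min RT, luminescence. Inhibition = undesired.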
GLP1R ag = agonists of human GLP-1 receptor; Potency, µM (doses to about 45.6 µM), without a hit: at the highest dose activation, usual class: activators; P43220; 0.007% of 380,000 active; HEK293 GLP-1R CRE-luciferase, luminescence, 4-6 h; cells express a hypersensitive GLP-1R form; further: % of control where 0% means no effect
* marks the source's active call; other numbers are inactive results; ? = inconclusive; . = no result shown; [ ] = another dose, or the depositor's remark. The call rests on the fitted dose curve; in most records, active means well fitted curve in the direction sought with a large enough effect; inconclusive means small, poorly fitted or top-dose-only effect, or another doubt; inactive means no such curve, though single readings can be large; an effect the other way counts as inactive or inconclusive. Potency means the concentration at half of the fitted maximal effect.

SMILES	RORgamma inh	Gal4-VP16 FLuc	GLP-1R inv ag	HEK293 tox	GLP1R ag
Cc1ccc2c(=O)cc(C(=O)Nc3cccc(Cl)c3C)oc2c1C	.	.	-9%	-4%	.
Cc1ccccc1NC(=O)CCC(=O)OCC(=O)c1ccc(-c2ccccc2)cc1	7.9µM*	10µM*	12%	13%	-3%
Cc1cccc(N2CCN(C(=O)Cn3sc4nc(C)cc(C)c4c3=O)CC2C)c1 (stereo not given)	7.1µM*	13µM*	0%	-22%	-2%
CCCCCCCCCCCCCCCC[N+](C)(C)CC	-28%	-23%	11µM*	-23%	-4%
O=C(N/N=C/c1ccncc1)c1cc([N+](=O)[O-])cc([N+](=O)[O-])c1	-33%	-11%	9%	17%	-11%
COc1ccccc1NS(=O)(=O)c1cc(C(=O)NCC(c2ccco2)N2CCCCC2)ccc1C (stereo not given)	.	.	10µM*	-12%	10%
O=c1c(O)c(-c2ccc(O[C@@H]3O[C@H](CO)[C@@H](O)[C@H](O)[C@H]3O)c(O)c2)oc2cc(O)cc(O)c12	1%	-3%	.	.	.
C=C(C)CSc1nc2sc3c(c2c(=O)n1Cc1ccccc1)CC(C)(CC)OC3 (stereo not given)	.	.	?	3%	.
C/C(=C\C(=O)c1cccnc1)Nc1ccc(O)cc1	13µM*	?	0%	?	20%
CCCCCC(C)NC(=O)CN1C(=O)NC(C)(c2ccc3ccccc3c2)C1=O (stereo not given)	5µM*	13µM*	?	-1%	-5%
Cc1cc(F)ccc1S(=O)(=O)Nc1ccccc1C(=O)Nc1ncn[nH]1	-1%	3%	?	-1%	-4%
CC(C)NC(=O)c1ccc2c3n(nc2c1)-c1ccccc1CO3	4µM*	4.5µM*	?	0%	-1%
COc1cc(/C=C/C(=O)N2CCCCC2=O)cc(OC)c1OC	7.1µM*	7.9µM*	.	.	.
S=C(NC1CCCCC1)N(CCc1ccccc1)CCc1ccccc1	10µM*	10µM*	2%	-6%	-3%
CN1CCN(c2nc(-c3ccc(C(C)(C)C)cc3)nc3ccccc23)CC1	?	?	8.9µM*	7%	-1%
CNC(=S)N/N=C(\C)c1cccc([N+](=O)[O-])c1	3.5µM*	4.5µM*	?	?	11%
O=C(/C=C/c1c(Cl)cccc1Cl)N1CCOCC1	-18%[1.91 µM]	10%	10%	3%	7%
Cc1cc(C(=O)Nc2cc(C(C)(C)C)on2)c(C)o1	10µM*	2%	9%	-12%	-5%
Cn1c(/C(C#N)=C(\O)c2ccc(Br)s2)nc2ccccc21	3.5µM*	?	-10%	2%	-4%
NCC(c1ccccc1)c1c[nH]c2ccccc12 (stereo not given)	-9%	-7%	?	-12%	4%
O=C(OCC(=O)C12CC3CC(CC(C3)C1)C2)c1ccc(O)cc1O	.	.	11µM*	?	23%
CCCCCCCC/C=C\CCCCCCCC(=O)N[C@H](CO)Cc1ccc(O)cc1	25%	?	.	.	.
CCOc1ccc(C(CC(=O)Nc2cc(C)c(Cl)cc2OC)N2Cc3ccccc3C2=O)cc1OC (stereo not given)	.	.	-18%	-7%	-5%
Cc1c(/C=N/NC(=O)COc2ccccc2[N+](=O)[O-])c2ccccc2n1C	8%	-6%	-12%	-19%	26%
CC(=O)c1nn(-c2ccc(OC(F)(F)F)cc2)nc1Nc1ccc(C)cc1	.	.	10%	5%	.
SMILES	RORgamma inh	Gal4-VP16 FLuc	GLP-1R inv ag	HEK293 tox	GLP1R ag
O=C(Nc1cc(Cl)ccc1Oc1ccccc1)C1=COCCO1	.	.	?	7%	7%
Oc1ccc(/C=N/N=C(c2ccccc2)c2ccccc2)c(O)c1O	?	?	-31%	?	-3%
O=C(O)CCCc1nc(-c2ccccc2)no1	14µM*	?	2%	4%	4%
CC(NC(=O)COC(=O)c1cc(NS(=O)(=O)c2ccc(Cl)c([N+](=O)[O-])c2)ccc1O)C1CC2CCC1C2 (stereo not given)	?	11µM*	?	?	-32%
O=C(N/N=C\c1ccccn1)C1c2ccccc2Oc2ccccc21	7.9µM*	?	?	-40%	5%
COc1ccc(C(=O)c2coc3ccc(O)c(CN(C)C)c23)cc1	-9%	3%	-33%	2%	-5%
